# Laboratory results from PubChem BioAssay (NCI).
# Compounds without any hit were thinned out: in the full panel of roughly 79,000, 15% have a hit. Calls of active or inactive are those of the source. Cut-off read from the data, not from the text of the source: active = growth inhibition above about 70%; inactive = the rest. Where a SMILES comes first, the peptide text is derived from it. The star is where a group is joined. Trt = c1ccc(C(c2ccccc2)(c2ccccc2)*)cc1; Cbz = O=C(OCc1ccccc1)*
# Assay: NCI Yeast Anticancer Drug Screen. Data for the mec2-1 strain (AID 157)
# Conditions: S. cerevisiae mec2-1 strain, at 50.0 µM (retest, dose inferred, filed as 5.0), stronger effect = higher value
# Outline: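 Readout is yeast growth inhibition, normalised to vehicle-treated controls, in the mec2-1 strain exposed to compound.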
row,Compound,growth inhibition
1,CCCCCCN(CCCCCC)CC(O)c1cc(-c2ccccc2)nc2c(O)cccc12 (configuration not stated),73% (active)
2,O=C1C=CC(=O)N1C1c2ccccc2-c2ccccc21,100% (active)
3,CC(=O)c1ccc(OCc2ccccc2)cc1,5% (inactive)
4,O=C(Oc1cccc2cccnc12)c1ccccc1,98% (active)
5,C=C(Cl)C(=NC(C)(C)C)Nc1ccccc1C,56% (inactive)
6,COC(=O)C(CSC(c1ccccc1)(c1ccccc1)c1ccccc1)NC(=O)C(CC(N)=O)NC(=O)OCc1ccccc1 (stereo not drawn) (Cbz-Asn-Cys(Trt)-OMe; configuration not given here),89% (active)
7,ClCc1nnc2n1-c1ccc(Cl)cc1SC2,64% (inactive)

# Same assay, conditions: S. cerevisiae mec2-1 strain, at 50.0 µM, stronger effect = higher value
row,Compound,growth inhibition
1,CC(=O)O[C@H]1CC[C@]2(C)C3=CC[C@]4(C)[C@@H](C(C)=O)CC[C@H]4[C@@]34C=C[C@]2(C1)C1C(=O)OC(=O)C14 (some centres not stated),20.7% (inactive)
2,Cc1cc(O)c2c(c1)C(=O)c1c(c(O)cc(O)c1-c1c(O)cc(O)c3c1C(=O)c1cc(C)cc(O)c1C3=O)C2=O,70.3% (active)
3,NC(=O)/C(=N\NC(=O)c1cc2ccccc2cc1O)C1C(=O)N(c2ccccc2)N=C1N (configuration not stated),43.4% (inactive)
4,CCNC(=S)NNC(=S)NNc1ccccc1,38.5% (inactive)
5,OCC(O)C(O)C(O)C(O)C(O)C(/C=N/Nc1ccccc1)=N/Nc1ccccc1 (configuration not stated),29.2% (inactive)
6,O=C(CN(Cc1ccccc1)Cc1ccccc1)c1ccccc1,-1.8% (inactive)
7,COC(=O)C1CCC(c2ccccc2)CC1C(=O)OC (configuration not stated),20.9% (inactive)
8,COc1ccc2c(c1)C(=O)C(Br)CC2 (configuration not stated),66.6% (inactive)
9,O=C1c2ccccc2C(=O)c2sc(Nc3ccc(Cl)cc3)nc21,92.9% (active)
10,O=Nc1c(-c2cccc([N+](=O)[O-])c2)nc2cnccn12,98.5% (active)
11,CC/C(=N\NS(=O)(=O)c1ccc(C)cc1)c1cccc(OC)c1,40.6% (inactive)
12,NNC(=S)NN/C=C(\C=Nc1ccccc1)[N+](=O)[O-],68% (inactive)
13,CC(C)(C)c1ccc(CN2CCN(C(c3ccccc3)c3ccc(Cl)cc3)CC2)cc1 (configuration not stated),1.45% (inactive)
14,O=C1OCc2cccc3cccc1c23,38.6% (inactive)
15,CC(C)CC(NC(=O)COc1c(Cl)cc(Cl)c(Cl)c1Cl)C(=O)O (configuration not stated),-8.6% (inactive)
16,CC1CCN(CCC(=O)c2cccc(O)c2)CC1,36.3% (inactive)
17,CCC(c1ccc(O)c(C2CCCCC2)c1)C(CC)c1ccc(OC(=O)c2ccccc2)c(C2CCCCC2)c1 (configuration not stated),-10.8% (inactive)
18,CC(=O)c1csc2c1C(=O)c1scc(C(C)=O)c1C2=O,30.9% (inactive)
19,O=C1C2=Cc3ccccc3CCN2c2ccccc21,90.7% (active)
20,Cc1cc(I)cc(I)c1O,80.7% (active)

row,Compound,growth inhibition
1,NCCCSc1ccc(Br)cc1,34.3% (inactive)
2,O=C1OC2(Cc3ccccc31)c1ccccc1-c1ccccc12,25.9% (inactive)
3,Cc1occc1C(=S)Nc1ccc(Cl)c(C(=O)OCC2CC2)c1,86% (active)
4,c1cc(C2=NCCN2)ccc1Nc1ccc(-c2cc3ccc(C4=NCCN4)cc3[nH]2)cc1,99.2% (active)
5,Cc1ccc(C)c(NC(=O)CC2SC(=Nc3ccccc3Cl)NC2=O)c1 (configuration not stated),58.9% (inactive)
6,Cc1ccccc1[P+](C)(c1ccccc1C)c1ccccc1C,69.7% (inactive)
7,Oc1ccc(CNCc2ccccc2)c2cccnc12,97% (active)
8,COC(=O)c1ccc(OC)cc1,3.4% (inactive)
9,OCC(CO)C1c2cccc3ccc4cccc1c4c23,17.8% (inactive)
10,CCC(CCCN(CC)CCc1ccccc1)OC(=O)c1cc(OC)c(OC)c(OC)c1 (configuration not stated),27.2% (inactive)
11,O=[N+]([O-])c1ccc(-[n+]2ccc3ccccc3c2)c([N+](=O)[O-])c1,52.3% (inactive)
12,CN(C)CCC1(C2=CCCC2)CC/C(=C\c2ccccc2Cl)C1=O (configuration not stated),22.6% (inactive)
13,CCOC(=O)CCC(NC(=O)c1ccc(NC(OC)c2nc3cc(C(F)(F)F)ccc3nc2-c2ccccc2)cc1)C(=O)OCC (configuration not stated),93.2% (active)
14,CCCCCCN(CCCCCC)CC(O)c1cc(-c2ccccc2)nc2c(O)cccc12 (configuration not stated),22.6% (inactive)
15,O=C1C=CC(=O)N1C1c2ccccc2-c2ccccc21,99.1% (active)
16,CC(=O)c1ccc(OCc2ccccc2)cc1,-15.5% (inactive)
17,O=C(Oc1cccc2cccnc12)c1ccccc1,97% (active)
18,C=C(Cl)C(=NC(C)(C)C)Nc1ccccc1C,74.9% (active)
19,COC(=O)C(CSC(c1ccccc1)(c1ccccc1)c1ccccc1)NC(=O)C(CC(N)=O)NC(=O)OCc1ccccc1 (stereo not drawn) (Cbz-Asn-Cys(Trt)-OMe; configuration not given here),68.2% (inactive)
20,ClCc1nnc2n1-c1ccc(Cl)cc1SC2,25.9% (inactive)
